We go through 19 molecules from PubChem BioAssay (NCATS).

Results filed as inconclusive are left out. Values without a mark were called inactive. The source made the active and inactive calls. Calls come from the whole dose curve; as a rule, active = well fitted curve in the direction sought with a large enough effect; inconclusive = small, poorly fitted or top-dose-only effect, or another doubt; inactive = no such curve, though single readings can be large; an effect the other way counts as inactive or inconclusive.

A short description of assay [1]: qHTS of pediatric cancer cell lines to identify multiple opportunities for drug repurposing: Primary screen for Saos-2 cells (AID 1347097). For activity change, negative = cytotoxic: % is set by controls: 0 for no effect and ±100 for the full control effect. Note: nearly all actives have a fitted effect of over 40% in size. Note: potency is the fitted concentration of half-maximal effect. The essentials:
(§1)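 Cells seeded at 500-1,000 cells/well in growth media, rested 5 hours at 37 degrees C, 5% CO2, then dosed; MIPE compounds at 11-point (from 0.78 nM) and NPC at 8-point (from 0.59 nM) final concentrations. Viability by CellTiter-Glo luminescence after 48 hours.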
Background: qHTS replaces the single test concentration by a dilution series.

Assay [2] can be described thus: qHTS of pediatric cancer cell lines to identify multiple opportunities for drug repurposing: Primary screen for SK-N-SH cells (AID 1347098).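 For activity change, negative = cytotoxic: DMSO served as neutral control and bortezomib at 2.3 µM as positive control; % is set by controls: 0 for no effect and ±100 for the full control effect.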 Note: nearly all actives have a fitted effect of over 65% in size. Note: potency is the fitted concentration of half-maximal effect. In short, it runs like this:
(§2)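 Cells (500-1,000/well) rested 5 h, then received compounds for 48 h; metabolically active cells were measured by CellTiter-Glo luminescence. Final concentrations spanned up to 46 µM (MIPE, 11-point) or 0.59 nM-46 µM (NPC, 8-point) in primary screens, 11-point in follow-ups.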

Assay [3] is described as follows: qHTS of pediatric cancer cell lines to identify multiple opportunities for drug repurposing: Primary screen for NB1643 cells (AID 1347099).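 For activity change, negative = cytotoxic: plate controls were DMSO neutral control for no effect and bortezomib positive control for full effect.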 Note: nearly all actives have a fitted effect of over 50% in size. Note: potency is the fitted concentration of half-maximal effect. In short, it runs like this: as §1
Assay [4] can be described thus: qHTS of pediatric cancer cell lines to identify multiple opportunities for drug repurposing: Primary screen for LAN-5 cells (AID 1347100).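 For activity change, negative = cytotoxic: plate controls were DMSO neutral control for no effect and bortezomib positive control for full effect.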 Note: potency is the fitted concentration of half-maximal effect. The essentials:
as §2

Assay [5] is described as follows: qHTS of pediatric cancer cell lines to identify multiple opportunities for drug repurposing: Primary screen for BT-12 cells (AID 1347101).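 For activity change, negative = cytotoxic: plate controls were DMSO for no effect and bortezomib positive control for full effect.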 Note: nearly all actives have a fitted effect of over 25% in size. Note: potency is the fitted concentration of half-maximal effect. In short, it runs like this:
as §2

The nature of assay [6]: qHTS of pediatric cancer cell lines to identify multiple opportunities for drug repurposing: Primary screen for Rh18 cells (AID 1347102). For activity change, negative = cytotoxic: % is set by controls: 0 for no effect and ±100 for the full control effect. Note: nearly all actives have a fitted effect of over 65% in size. Note: potency is the fitted concentration of half-maximal effect. The essentials:
as §2

Assay [7] is described as follows: qHTS of pediatric cancer cell lines to identify multiple opportunities for drug repurposing: Primary screen for OHS-50 cells (AID 1347103).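 For activity change, negative = cytotoxic: plate controls were DMSO neutral control for no effect and bortezomib positive control for full effect.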 Note: nearly all actives have a fitted effect of over 40% in size. Note: potency is the fitted concentration of half-maximal effect. The essentials:
as §2

The nature of assay [8]: qHTS of pediatric cancer cell lines to identify multiple opportunities for drug repurposing: Primary screen for RD cells (AID 1347104).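 For activity change, negative = cytotoxic: plate controls were DMSO for no effect and bortezomib for full effect.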 Note: nearly all actives have a fitted effect of over 55% in size. Note: potency is the fitted concentration of half-maximal effect. The essentials: as §1
The nature of assay [9]: qHTS of pediatric cancer cell lines to identify multiple opportunities for drug repurposing: Primary screen for MG 63 (6-TG R) cells (AID 1347105). For activity change, negative = cytotoxic: % is set by controls: 0 for no effect and ±100 for the full control effect. Note: nearly all actives have a fitted effect of over 50% in size. Note: potency is the fitted concentration of half-maximal effect. The essentials:
as §1

The nature of assay [10]: qHTS of pediatric cancer cell lines to identify multiple opportunities for drug repurposing: Primary screen for control Hh wild type fibroblast cells (AID 1347106).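 Note: series mostly up to about 46 µM; % is set by controls: 0 for no effect and ±100 for the full control effect; a drop in luminescence marks cytotoxicity and a rise apparent proliferation; nearly all actives have a fitted effect of over 55% in size.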 In short, it runs like this:
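Viability after 48 h compound treatment at 37C, 500-1,000 cells/well, read as ATP luminescence with CellTiter-Glo. Primary screens used 11-point (MIPE, 0.78 nM-46 µM) or 8-point (NPC, 0.59 nM-46 µM) final concentrations; follow-up screens used 11-point dilutions.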

A short description of assay [11]: qHTS of pediatric cancer cell lines to identify multiple opportunities for drug repurposing: Primary screen for Rh30 cells (AID 1347107). Note: series mostly up to about 46 µM; % is set by controls: 0 for no effect and ±100 for the full control effect; nearly all actives have a fitted effect of over 75% in size. The essentials:
as §2

Assay [12] is described as follows: qHTS of pediatric cancer cell lines to identify multiple opportunities for drug repurposing: Primary screen for Rh41 cells (AID 1347108).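 Note: series mostly up to about 46 µM; luminescence drop marks cytotoxic hits; nearly all actives have a fitted effect of over 70% in size.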 In short, it runs like this:
as §1

Take `Cc1c(N(C)CS(=O)(=O)O)c(=O)n(-c2ccccc2)n1C`: the Potency entry in assay [1], in [2], in assay [3], in assay [4], in assay [5] and in assay [6] was “inactive” throughout. In addition, the Potency result in assay [7], in assay [8], in assay [9], in assay [10], in [11] and in assay [12] was “inactive” in each case.

For the molecule `Nc1nc2ncc(CNc3ccc(C(=O)N[C@@H](CCC(=O)O)C(=O)O)cc3)nc2c(=O)[nH]1`, the Potency entry in assay [1], in assay [2], in assay [3], in assay [4], in assay [5] and in assay [6] was “inactive” throughout. Also, the Potency result in assay [7], in assay [8], in [9], in assay [10], in assay [11] and in [12] was “inactive” throughout.

With `COc1cc(C(=S)N2CCOCC2)cc(OC)c1OC`, the Potency result in [1], in assay [2], in [3], in assay [4], in assay [5] and in [6] was “inactive” in each case. Besides, the Potency result in assay [7], in assay [8], in assay [9], in assay [10], in assay [11] and in assay [12] was “inactive” throughout.

In the case of `COc1ccc(OC)c(C(O)CNC(=O)CN)c1` (stereo not given), the Potency entry in assay [1], in assay [2], in [3], in assay [4], in [5] and in assay [6] was “inactive” throughout. Further, the Potency result in assay [7], in assay [8], in [9], in assay [10], in assay [11] and in [12] was “inactive” in each case.

For `C/C=C/c1ccc(OC)cc1`, the Potency entry in assay [1], in assay [2], in [3], in assay [4], in [5] and in assay [6] was “inactive” in each case. Moreover, the Potency result in [7], in assay [8], in assay [9], in assay [10], in assay [11] and in assay [12] was “inactive” in each case.

Take `Cc1c(F)c(N2CCNC(C)C2)cc2c1c(=O)c(C(=O)O)cn2C1CC1` (stereo not given): the Potency entry in assay [1], in [2], in assay [3], in [4], in [5] and in assay [6] was “inactive” throughout. In addition, the Potency entry in assay [7], in assay [8], in assay [9], in assay [10], in assay [11] and in assay [12] was “inactive” throughout.

Take `CCOC(=O)COc1ccc2c(C)c(CCN(CC)CC)c(=O)oc2c1Cl`: the Potency result in [1], in [2], in [3], in assay [4], in [5] and in assay [6] was “inactive” each time. The Potency result in assay [7], in [8], in [9], in [10], in assay [11] and in assay [12] was “inactive” each time.

`CC(C)n1nc(-c2cc3cc(O)ccc3[nH]2)c2c(N)ncnc21`: the Potency in [1] was 4.22 µM (active); in [2], 12.2 µM (active); in [3], 21.1 µM (active); in [4], 8.41 µM (active); in assay [5] it was 1.23 µM (active); in assay [6] it was 6.68 µM (active). For the same molecule, the values for the Potency in assay [7], in assay [8] and in assay [9] were 0.437 µM (active), 8.41 µM (active) and 1.68 µM (active), respectively.

For the molecule `CC1(C)O[C@@H]2[C@@H](CO[C@@]3(COS(N)(=O)=O)OC(C)(C)O[C@@H]23)O1`, the Potency result in assay [1], in assay [2], in [3], in assay [4], in assay [5] and in assay [6] was “inactive” throughout. Moreover, the Potency result in assay [7], in assay [8], in assay [9], in assay [10], in [11] and in assay [12] was “inactive” throughout.

In the case of `Cc1nc2n(c(=O)c1CCN1CCC(c3noc4cc(F)ccc34)CC1)CCC[C@H]2O`, the Potency result in assay [1], in assay [2], in assay [3], in assay [4], in assay [5] and in assay [6] was “inactive” in each case. Moreover, the Potency entry in assay [7], in assay [8], in assay [9], in assay [10], in assay [11] and in assay [12] was “inactive” each time.

Consider `Cc1onc(-c2c(Cl)cccc2Cl)c1C(=O)N[C@@H]1C(=O)N2[C@@H]1SC(C)(C)[C@@H]2C(=O)O`, for which the Potency entry in assay [1], in [2], in [3], in assay [4], in [5] and in assay [6] was “inactive” each time. Also, the Potency result in assay [7], in [8], in [9], in [10], in assay [11] and in assay [12] was “inactive” in each case.

For `Nc1ccc(/C=C/c2ccc(N)cc2S(=O)(=O)O)c(S(=O)(=O)O)c1`, the activity change, negative = cytotoxic is 2.49% [at 0.597 µM] in [1]; 12.2% [at 0.741 µM] in [2]; 24.7% [at 0.597 µM] in assay [3]; 21.1% [at 0.597 µM] in assay [4]; 16.8% [at 0.745 µM] in assay [5]; 24% [at 0.597 µM] in assay [6]. In addition, the activity change, negative = cytotoxic in assay [7] was 19.6% [at 0.73 µM]; in [8], 13.1% [at 0.597 µM]; in assay [9] it was 9.42% [at 0.597 µM]; in assay [10], -3.6% [at 0.597 µM]; in assay [11], 24.6% [at 0.597 µM]; in [12], 37.3% [at 0.597 µM].

On to `Cc1cc(=O)n(-c2ccccc2)n1C`, for which the Potency result in assay [1], in [2], in [3], in assay [4], in assay [5] and in [6] was “inactive” each time. Also, the Potency result in assay [7], in [8], in assay [9], in assay [10], in [11] and in [12] was “inactive” in each case.

In the case of `CC(=O)Oc1ccc(C(=C2CCCCC2)c2ccc(OC(C)=O)cc2)cc1`, the Potency result in assay [1], in assay [2], in [3], in assay [4], in [5] and in [6] was “inactive” in each case. For the same molecule, the Potency result in [7], in assay [8], in assay [9], in assay [10], in assay [11] and in [12] was “inactive” in each case.

In the case of `NC[C@H]1O[C@H](O[C@H]2[C@H](O[C@@H]3O[C@H](CO)[C@@H](O)[C@H]3O)C(O)[C@H](N)C[C@@H]2N)[C@H](N)[C@@H](O)[C@@H]1O` (stereo not given in full), the activity change, negative = cytotoxic in assay [1] is -4.84% [at 9.22 µM]; in assay [2], 19.9% [at 11.4 µM]; in assay [3], 0% [at 9.22 µM]; in [4] it was 25.3% [at 9.22 µM]; in [5] it was 7.42% [at 11.5 µM]; in [6] it was 31.2% [at 9.22 µM]. Further, the activity change, negative = cytotoxic in assay [7] is 7.33% [at 11.5 µM]; in [8], 14% [at 9.22 µM]; in assay [9] it was -2.08% [at 9.22 µM]; in [10], -1.08% [at 9.22 µM]; in [11] it was 23.6% [at 9.22 µM]; in assay [12] it was 34.8% [at 9.22 µM].

As for `CN1CCC[C@@H]1c1cccnc1`, the Potency result in [1], in assay [2], in [3], in [4], in assay [5] and in assay [6] was “inactive” each time. Moreover, the Potency result in assay [7], in assay [8], in assay [9], in [10], in assay [11] and in [12] was “inactive” throughout.

On to `CN=C(NC#N)Nc1ccc(C2=NNC(=O)CC2C)cc1` (stereo not given), for which the Potency entry in [1], in assay [2], in assay [3], in assay [4], in [5] and in [6] was “inactive” each time. Further, the Potency entry in [7], in assay [8], in assay [9], in assay [10], in assay [11] and in assay [12] was “inactive” throughout.

As for `COc1ccc(C2C(=O)c3ccccc3C2=O)cc1`, the Potency result in [1], in [2], in assay [3], in assay [4], in [5] and in [6] was “inactive” in each case. For the same molecule, the Potency result in assay [7], in assay [8], in assay [9], in assay [10], in assay [11] and in assay [12] was “inactive” in each case.

Turning to `CC[C@@H](CO)NCCN[C@@H](CC)CO`, the Potency entry in assay [1], in assay [2], in assay [3], in assay [4], in assay [5] and in [6] was “inactive” each time. For the same molecule, the Potency entry in assay [7], in assay [8], in assay [9], in [10], in [11] and in assay [12] was “inactive” in each case.
